Data published in PubChem BioAssay (NCI).
Where “and” joins values, the source holds several entries; their conditions need not be identical. Equal values may be shown once. Compounds without any hit were thinned out: in the full panel of roughly 83,000, 20% have a hit.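 Assay: single dose, 48 h. Readout: percent growth (0 = no net growth; negative = cell death). Active: <10.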 Calls of active or inactive are those of the source.

Columns and labels:
Assay in all cases: NCI-60 one-dose screen, 48 h (100 = growth as untreated, 0 = no growth, -100 = all killed)
NCI/ADR-RES ovarian = conditions: 10 µM unless noted
BT-549 breast = test system: BT-549 breast
MDA-MB-435 melanoma = conditions: 10 µM unless noted
SW-620 colon = test system: SW-620 colon
MCF7 breast = test system: MCF7 breast
HCT-116 colon = test system: HCT-116 colon
HCC-2998 colon = test system: HCC-2998 colon
KM12 colon = test system: KM12 colon
T-47D breast = test system: T-47D breast

Measured: growth

C/C(=C\c1ccn(-c2ccc(N)cc2F)n1)[C@@H]1C[C@@H]2O[C@]2(C)CCC[C@H](C)[C@H](O)[C@@H](C)C(=O)C(C)(C)[C@@H](O)CC(=O)O1
active: NCI/ADR-RES ovarian -11.9% | MDA-MB-435 melanoma -30% | HCC-2998 colon; 10 µM unless noted -15%
inactive: BT-549 breast; 10 µM unless noted 19.7% | SW-620 colon; 10 µM unless noted 35.1% | MCF7 breast; 10 µM unless noted 16.7% | HCT-116 colon; 10 µM unless noted 12.2% | KM12 colon; 10 µM unless noted 10.2%

Cc1cc(N)ccc1N
inactive: NCI/ADR-RES ovarian 105% | BT-549 breast; 10 µM unless noted 90.4% | MDA-MB-435 melanoma 116% | SW-620 colon; 10 µM unless noted 96.6% | MCF7 breast; 10 µM unless noted 92.2% | HCT-116 colon; 10 µM unless noted 91.8% | HCC-2998 colon; 10 µM unless noted 93.2% | KM12 colon; 10 µM unless noted 104%

Cc1ccc(S(=O)(=O)n2cc([C@@]3(O)C[C@H](CSC#N)OC3=O)c3ccccc32)cc1
inactive: NCI/ADR-RES ovarian 82.2% | BT-549 breast; 10 µM unless noted 70.9% | SW-620 colon; 10 µM unless noted 36.1% | MCF7 breast; 10 µM unless noted 23.6% | HCT-116 colon; 10 µM unless noted 45.6% | HCC-2998 colon; 10 µM unless noted 25.1% | KM12 colon; 10 µM unless noted 68.7%

COc1ccn(C)c(=O)c1C#N
inactive: NCI/ADR-RES ovarian 102% | BT-549 breast; 10 µM unless noted 103% | MDA-MB-435 melanoma 107% | SW-620 colon; 10 µM unless noted 94.1% | MCF7 breast; 10 µM unless noted 93% | HCT-116 colon; 10 µM unless noted 97% | HCC-2998 colon; 10 µM unless noted 101% | KM12 colon; 10 µM unless noted 96.6%

O=C(O)C(F)F
inactive: T-47D breast; 10 µM unless noted 96.6% | BT-549 breast; 10 µM unless noted 117% | MDA-MB-435 melanoma 102% | SW-620 colon; 10 µM unless noted 90.4% | MCF7 breast; 10 µM unless noted 97.1% | HCT-116 colon; 10 µM unless noted 107% | HCC-2998 colon; 10 µM unless noted 123% | KM12 colon; 10 µM unless noted 103%

CCCC1CCCCC12C(=O)NC(=O)NC2=O (stereo not given)
inactive: T-47D breast; 10 µM unless noted 93.2% and 87.8% | BT-549 breast; 10 µM unless noted 112% and 98.9% | MDA-MB-435 melanoma 99.1% and 108% | SW-620 colon; 10 µM unless noted 94.9% and 106% | MCF7 breast; 10 µM unless noted 98.6% and 99.9% | HCT-116 colon; 10 µM unless noted 109% and 94.4% | HCC-2998 colon; 10 µM unless noted 103% and 96.6% | KM12 colon; 10 µM unless noted 98.1% and 107%

O=[N+]([O-])c1ccc(CI)cc1
inactive: NCI/ADR-RES ovarian 70.9% | BT-549 breast; 10 µM unless noted 98.6% | MDA-MB-435 melanoma 90.4% | SW-620 colon; 10 µM unless noted 26.4% | MCF7 breast; 10 µM unless noted 21.7% | HCC-2998 colon; 10 µM unless noted 108% | KM12 colon; 10 µM unless noted 106%
active: HCT-116 colon; 10 µM unless noted 1.59%

CC(=O)OCC1OC([S-])C(OC(C)=O)C(OC(C)=O)C1OC(C)=O.[Au+].c1ccc(CN2[CH-]N(Cc3ccccc3)C(c3ccccc3)=C2c2ccccc2)cc1
active: T-47D breast; 4.75 µM -20.3% | T-47D breast; 10 µM -52.1% | BT-549 breast; 4.75 µM 7.95% | SW-620 colon; 4.75 µM -33% | SW-620 colon; 10 µM -17.6% | MCF7 breast; 4.75 µM 0.0903% | MCF7 breast; 10 µM -66.1% | HCT-116 colon; 4.75 µM -5.84% | HCT-116 colon; 10 µM -16.6% | HCC-2998 colon; 10 µM -62.8% | KM12 colon; 4.75 µM 6.84%
inactive: BT-549 breast; 10 µM 12.6% | HCC-2998 colon; 4.75 µM 16.7% | KM12 colon; 10 µM 38%

N#CCN(CC#N)[N+](=O)[O-]
inactive: NCI/ADR-RES ovarian 110% | MDA-MB-435 melanoma 108% | SW-620 colon; 10 µM unless noted 101% | MCF7 breast; 10 µM unless noted 93.3% | HCT-116 colon; 10 µM unless noted 96.8% | HCC-2998 colon; 10 µM unless noted 115% | KM12 colon; 10 µM unless noted 112%

COc1cc2c(c(OC)c1OC)-c1ccc(O)cc1[C@@H](NC(C)=O)CC2
inactive: T-47D breast; 10 µM unless noted 56.4% and 64% | SW-620 colon; 10 µM unless noted 21.9% and 20.7%
15.1% (inactive) and 6.46% (active): MCF7 breast; 10 µM unless noted
active: BT-549 breast; 10 µM unless noted 8.27% | MDA-MB-435 melanoma -27.7% and -47.4% | HCT-116 colon; 10 µM unless noted 6.62% and 4.98% | KM12 colon; 10 µM unless noted -17.3% and -32.3%
11.5% (inactive) and 8.19% (active): HCC-2998 colon; 10 µM unless noted

NC(=O)c1c(Br)c(Br)c(Br)c(Br)c1C(=O)O (tested in a mixture with another compound)
inactive: NCI/ADR-RES ovarian 103% and 100% | BT-549 breast; 10 µM unless noted 104% and 96.8% | SW-620 colon; 10 µM unless noted 97.5% and 105% | MCF7 breast; 10 µM unless noted 79.5% and 88.8% | HCT-116 colon; 10 µM unless noted 97.8% and 105% | HCC-2998 colon; 10 µM unless noted 104% and 103% | KM12 colon; 10 µM unless noted 103% and 102%

CN(C)c1ccc([N+](=O)[O-])c([N+](=O)[O-])c1
inactive: NCI/ADR-RES ovarian 104% and 97.9% | BT-549 breast; 10 µM unless noted 90.5% and 105% | MDA-MB-435 melanoma 99% and 97.1% | SW-620 colon; 10 µM unless noted 101% and 111% | MCF7 breast; 10 µM unless noted 83.6% and 91% | HCT-116 colon; 10 µM unless noted 98.2% and 102% | HCC-2998 colon; 10 µM unless noted 96.6% and 107% | KM12 colon; 10 µM unless noted 109% and 112%

O=c1[nH]c(=O)n(Cl)c(=O)n1Cl
inactive: NCI/ADR-RES ovarian 115% and 96.8% | BT-549 breast; 10 µM unless noted 108% and 110% | MDA-MB-435 melanoma 102% and 114% | SW-620 colon; 10 µM unless noted 105% and 110% | MCF7 breast; 10 µM unless noted 108% and 86% | HCT-116 colon; 10 µM unless noted 113% and 99.4% | HCC-2998 colon; 10 µM unless noted 123% and 96% | KM12 colon; 10 µM unless noted 101% and 107%

O=C(O)c1cc([N+](=O)[O-])cc([N+](=O)[O-])c1
inactive: NCI/ADR-RES ovarian 106% | BT-549 breast; 10 µM unless noted 94.3% | MDA-MB-435 melanoma 101% | SW-620 colon; 10 µM unless noted 105% | MCF7 breast; 10 µM unless noted 93.8% | HCT-116 colon; 10 µM unless noted 85.4% | HCC-2998 colon; 10 µM unless noted 107% | KM12 colon; 10 µM unless noted 103%
